Over roughly 33,000 sequences, “E-score (-0.5 to 0.5)” has its median near -0.017; the highest 2% begin near 0.3. What follows is part of a selection rich in the highest values, with near analogues and random picks from the rest.
The sequences below were run against T1, Sut1 (UniProt P53032) (assay: PBM E-score (8-mer binding enrichment) (E-score (-0.5 to 0.5)); higher = stronger / more preferred TF binding). Conditions: protein concentration: 200 nM; construct: GST-full length.
T1 sequence: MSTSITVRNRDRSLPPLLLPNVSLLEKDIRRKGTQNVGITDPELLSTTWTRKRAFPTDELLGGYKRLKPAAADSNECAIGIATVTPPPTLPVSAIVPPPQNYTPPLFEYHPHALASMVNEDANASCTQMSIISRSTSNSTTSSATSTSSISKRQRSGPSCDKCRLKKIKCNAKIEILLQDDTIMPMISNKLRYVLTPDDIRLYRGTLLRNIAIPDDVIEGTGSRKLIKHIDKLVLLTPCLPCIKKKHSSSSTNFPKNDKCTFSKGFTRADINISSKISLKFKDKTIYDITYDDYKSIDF
Procedure: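 Universal 'all 10-mer' protein binding microarrays (Agilent AMADID 015681) probed with GST-tagged S. cerevisiae TFs (full-length or DBD) made by in vitro transcription/translation (PURExpress), about 100-200 nM. Bound TF was detected with fluorescent anti-GST. Each ungapped 8-mer (which stands for itself and its reverse complement) is scored by the PBM enrichment score (E-score), a modified Wilcoxon-Mann-Whitney statistic from -0.5 to +0.5, computed with the Universal PBM Analysis Suite. Scale: above 0.35 generally sequence-specific binding.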
For AGTACGGA, the “PBM E-score” value was 0.374. CTTGAACA was tested, and the “PBM E-score” value was 0.0785. In the case of ATAATTTG, the “PBM E-score” value was 0.249. For AGCAGTAA, the “PBM E-score” value was 0.0389. CCCCCGAG was tested, and the “PBM E-score” value was -0.343. In the case of TGTCTCAA, the “PBM E-score” value was -0.115. With ACACCGCA the “PBM E-score” value was 0.0401. In the case of CAAATTAA, the “PBM E-score” value was 0.189. For ATAGTCCC, the “PBM E-score” value was -0.206. AGTCTATG was tested, and the “PBM E-score” value was -0.11. In the case of AACGCTGT, the “PBM E-score” value was -0.0573. In the case of ATTAATTG, the “PBM E-score” value was 0.187. CCCCGGAA was tested, and the “PBM E-score” value was 0.216. GTCCGCTA was tested, and the “PBM E-score” value was 0.258. For GCCGAGGA, the “PBM E-score” value was 0.1. In the case of AGAGAGCG, the “PBM E-score” value was -0.0777. GGCCGGCA was tested, and the “PBM E-score” value was 0.00533. In the case of AATAGCTG, the “PBM E-score” value was 0.0185. AACAAGCG was tested, and the “PBM E-score” value was -0.0413. For CACCCGGA, the “PBM E-score” value was 0.251. AGGGGTTC was tested, and the “PBM E-score” value was -0.181. With GACTTATA the “PBM E-score” value was 0.326. With ATTCTATA the “PBM E-score” value was 0.16. For AATTGAAG, the “PBM E-score” value was 0.115. In the case of CTATTGAA, the “PBM E-score” value was 0.226. GTCCGGAC was tested, and the “PBM E-score” value was 0.469. For AGTTTACA, the “PBM E-score” value was 0.106. ACGTCGAT was tested, and the “PBM E-score” value was 0.0428. CTCTTAAA was tested, and the “PBM E-score” value was 0.302. CCCGACAA was tested, and the “PBM E-score” value was 0.173. For ATTTTATC, the “PBM E-score” value was 0.321. With GAACCGCA the “PBM E-score” value was 0.0646. ATGGAGAA was tested, and the “PBM E-score” value was 0.108. With GCAGAATA the “PBM E-score” value was -0.0687. ATTATAAT was tested, and the “PBM E-score” value was 0.378. In the case of CGTCGGAA, the “PBM E-score” value was 0.196. With AGGACTCC the “PBM E-score” value was 0.129. TCCTCCGA was tested, and the “PBM E-score” value was 0.0213. CTTCTCTC was tested, and the “PBM E-score” value was -0.0216. GACCGTAA was tested, and the “PBM E-score” value was -0.0628. In the case of AGTAGACC, the “PBM E-score” value was -0.172. For AGACCACC, the “PBM E-score” value was -0.0644. For AATTCCGA, the “PBM E-score” value was 0.371. ATTCATGA was tested, and the “PBM E-score” value was -0.0184. In the case of TGTAATAA, the “PBM E-score” value was 0.315. With CGTCCGGA the “PBM E-score” value was 0.27. With AATCACGT the “PBM E-score” value was -0.0474. In the case of ATCCCAAT, the “PBM E-score” value was 0.0805. CCGGAGTA was tested, and the “PBM E-score” value was 0.49. In the case of CATTCGGC, the “PBM E-score” value was -0.0155. GTCGGATA was tested, and the “PBM E-score” value was 0.143. With ATGGAGTG the “PBM E-score” value was -0.0878. CACTCTGA was tested, and the “PBM E-score” value was -0.165. In the case of GAACTTTA, the “PBM E-score” value was 0.145. With GCACCCAC the “PBM E-score” value was -0.155. In the case of GTCCGACA, the “PBM E-score” value was 0.366. For GGCCGTTA, the “PBM E-score” value was 0.137. With CCCAAACC the “PBM E-score” value was -0.0698. AAGCCAGT was tested, and the “PBM E-score” value was -0.176. With CGAGCCCG the “PBM E-score” value was -0.187. With AAGTGAGC the “PBM E-score” value was -0.0565. ACTCGGTG was tested, and the “PBM E-score” value was -0.0621. With AGGGGCGG the “PBM E-score” value was -0.158. CTGGTAAA was tested, and the “PBM E-score” value was 0.141. With AAGGTCCG the “PBM E-score” value was 0.407. CTGACATC was tested, and the “PBM E-score” value was 0.0186. For AATATTAG, the “PBM E-score” value was 0.192. For ATCATACG, the “PBM E-score” value was 0.157. TATCCGGA was tested, and the “PBM E-score” value was 0.39. For TTATTAAA, the “PBM E-score” value was 0.273. In the case of ACACGGAT, the “PBM E-score” value was 0.0295. AGCACGCG was tested, and the “PBM E-score” value was 0.0217. With GCTAGTAC the “PBM E-score” value was -0.14. For CGGCCCAA, the “PBM E-score” value was -0.116. ACGGACTA was tested, and the “PBM E-score” value was 0.431. With ACCCAAAT the “PBM E-score” value was 0.00677. With ACCCAGGA the “PBM E-score” value was -0.13. With AAGTCCGT the “PBM E-score” value was 0.487. For CCGCTCAA, the “PBM E-score” value was -0.078. AATAGCTC was tested, and the “PBM E-score” value was -0.207. GCCGGTAA was tested, and the “PBM E-score” value was 0.121. With CGGGCCCG the “PBM E-score” value was 0.316. In the case of CCTAAAGA, the “PBM E-score” value was 0.0405. For AGACTCAA, the “PBM E-score” value was -0.0327. With ATGGAGTC the “PBM E-score” value was 0.0281. With CCATCGGA the “PBM E-score” value was 0.255. In the case of AAGTTGCG, the “PBM E-score” value was 0.108. For CCCGAAAA, the “PBM E-score” value was 0.177. In the case of GCCCGAAC, the “PBM E-score” value was -0.00475. With AGCCGGCG the “PBM E-score” value was -0.0364. With AAGTCCGC the “PBM E-score” value was 0.486. In the case of TATTTCAA, the “PBM E-score” value was 0.301. For CCCCGGTA, the “PBM E-score” value was 0.0227. AAATAACT was tested, and the “PBM E-score” value was 0.228. For GGGACTTA, the “PBM E-score” value was -0.0858. For AAAAATAA, the “PBM E-score” value was 0.326. With ACCGAGAA the “PBM E-score” value was 0.229. With AAACTCCT the “PBM E-score” value was 0.016. In the case of AACTAGGA, the “PBM E-score” value was 0.0329. For CTCTCCCC, the “PBM E-score” value was -0.259. For AGGCCATG, the “PBM E-score” value was -0.206. TTAATAAA was tested, and the “PBM E-score” value was 0.341. With CCGCGGAA the “PBM E-score” value was 0.253. With AGTCCTAT the “PBM E-score” value was 0.0983. For AACAAGTT, the “PBM E-score” value was 0.132. For CTAGCCTC, the “PBM E-score” value was -0.268. ATATATAC was tested, and the “PBM E-score” value was 0.31. With CACACCGG the “PBM E-score” value was 0.0539. For CATTTGCA, the “PBM E-score” value was 0.0495. With CACACGGA the “PBM E-score” value was 0.12. In the case of AGTCCGGG, the “PBM E-score” value was 0.485. With TATACGAA the “PBM E-score” value was 0.194. With TCCGAAAA the “PBM E-score” value was 0.353. With GGCACTCA the “PBM E-score” value was -0.374. With CAGTCAAA the “PBM E-score” value was 0.0987. AGCGGACC was tested, and the “PBM E-score” value was 0.00064. ATCCGAAA was tested, and the “PBM E-score” value was 0.272. For AGGCCCTG, the “PBM E-score” value was -0.302. In the case of TCGGAACA, the “PBM E-score” value was 0.303. ATATCGGC was tested, and the “PBM E-score” value was -0.0245. For CTATCGGC, the “PBM E-score” value was -0.13. TTCCGCAA was tested, and the “PBM E-score” value was 0.166. GGTCCAAA was tested, and the “PBM E-score” value was -0.168. For AACGGACA, the “PBM E-score” value was 0.24. For AATCGGCG, the “PBM E-score” value was -0.0941. In the case of GCTCCGAC, the “PBM E-score” value was 0.267. For AATTGACC, the “PBM E-score” value was 0.0635. GCATATCC was tested, and the “PBM E-score” value was -0.196. With CAACCCCG the “PBM E-score” value was 0.355. For CTCCGAGC, the “PBM E-score” value was 0.437. With GAGGATCA the “PBM E-score” value was -0.09. In the case of AGATTGCC, the “PBM E-score” value was -0.043. In the case of GACTCGGC, the “PBM E-score” value was -0.033. For TACCGGAA, the “PBM E-score” value was 0.298. For GCGACCGC, the “PBM E-score” value was -0.23. CGGAGCCG was tested, and the “PBM E-score” value was 0.338. TGCGCAAA was tested, and the “PBM E-score” value was 0.0678. In the case of TCATTCCA, the “PBM E-score” value was 0.0304. In the case of GGTCCGGA, the “PBM E-score” value was 0.402. With ACCGGACA the “PBM E-score” value was 0.234. For ACCTTCGC, the “PBM E-score” value was -0.0159. With GTCCTCAC the “PBM E-score” value was -0.0725. In the case of ACTCCCGG, the “PBM E-score” value was 0.174. In the case of AGCCGGAG, the “PBM E-score” value was 0.371. In the case of CATCCGGG, the “PBM E-score” value was -0.0527. With ATCTCGGG the “PBM E-score” value was 0.0127. GCGGGAGC was tested, and the “PBM E-score” value was -0.162. CATAAAAA was tested, and the “PBM E-score” value was 0.161. AGCTCCCG was tested, and the “PBM E-score” value was -0.173. For CTCTCCGA, the “PBM E-score” value was 0.257. ACTCCGCT was tested, and the “PBM E-score” value was 0.452. ATGAATAC was tested, and the “PBM E-score” value was 0.132. With ATCTCCGC the “PBM E-score” value was 0.399. For CACCGGTC, the “PBM E-score” value was -0.223. With GGAAGAGA the “PBM E-score” value was 0.0239. With ATAAATAT the “PBM E-score” value was 0.341. In the case of TAATCGGA, the “PBM E-score” value was 0.308. With CAAGTTTA the “PBM E-score” value was 0.0197. In the case of CTAACGAA, the “PBM E-score” value was -0.0566. For GTCCGGAA, the “PBM E-score” value was 0.402. With CGCTGTGA the “PBM E-score” value was -0.225. In the case of TATACTGA, the “PBM E-score” value was 0.292. With ACTGGAAT the “PBM E-score” value was 0.0551. ACTGGGGC was tested, and the “PBM E-score” value was -0.231. In the case of CTTGGGGC, the “PBM E-score” value was -0.245. In the case of CTAATAAA, the “PBM E-score” value was 0.197. For CTCGCCTA, the “PBM E-score” value was -0.0978. For AGTTTATC, the “PBM E-score” value was 0.17. With ATCCGAGA the “PBM E-score” value was 0.198. AGAGTCCG was tested, and the “PBM E-score” value was 0.449. TGGAATAA was tested, and the “PBM E-score” value was 0.122. For CCCATATC, the “PBM E-score” value was -0.043.

Source: the supplement of paper PMC3334620
